This is an account of results in PubChem BioAssay.

The test system of experiment [1] is Plasmodium falciparum Sir2 (PF13_0152, Sir2A). The experiment is described as follows: Plasmodium falciparum Sir2A binding compounds – biochemical, small-molecule microarray, 635 nm fluorescence, primary screen (AID 1098).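 Note: score merges spot fluorescence intensity with its signal-to-noise ratio.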 As to conditions: fluorescence 635 nm, higher = more signal.
A short description of experiment [2]: probe aDKK1 binding to arrayed compounds – biochemical, biotinylated probe, 635/667 nm fluorescence, primary screen (AID 1099).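 Note: score merges 667nm spot fluorescence with signal to noise across triplicate slides; reference of the scale not given here.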 As to conditions: small-molecule microarray, higher = more signal.
The nature of experiment [3]: probe aCHRDL2 binding to arrayed compounds – biochemical, biotinylated probe, 635/667 nm fluorescence, primary screen (AID 1100). As to conditions: small-molecule microarray, higher = more signal.
Experiment [4] in a line: change in splice reporter luminescence, either direction, cell-based, HEK293, spliceosome inhibition project, primary screen (AID 1101).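 Note: HEK293 cells carrying a splicing-competent luciferase reporter gene; test concentration not given here.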 Conditions: HEK293 splicing luciferase reporter, 24 h, higher = more signal, called active from +8 up or from −8 down.
Experiment [5] addresses Fibroblast growth factor 10 (Homo sapiens) (UniProt O15520). As to the kind of experiment: compounds binding fibroblast growth factor 10 – biochemical, small-molecule microarray, 635 nm fluorescence, primary screen (AID 1102). Conditions: FGF10 binding, fluorescence 635 nm, higher = more signal.
Experiment [6] concerns glycogen synthase kinase-3 (GSK3A per assay name; protocol says GSK3B). The experiment is described as follows: compounds binding glycogen synthase kinase-3 – biochemical, small-molecule microarray, 635 nm fluorescence, GSK3A, primary screen (AID 1103). Note: the record names both GSK3A and GSK3B. Conditions: fluorescence 635 nm, higher = more signal.
The target in experiment [7] is Epidermal growth factor receptor (Homo sapiens) (UniProt P00533). The experiment is described as follows: compounds binding epidermal growth factor receptor – biochemical, small-molecule microarray, 635 nm fluorescence, primary screen (AID 1104).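 Note: score merges 667 nm emission intensity with spot signal to noise over triplicate slides.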 Conditions: EGFR binding, higher = more signal.
Experiment [8] addresses Follistatin-related protein 3 (Homo sapiens) (UniProt O95633). The experiment is described as follows: compounds binding follistatin-related protein 3 – biochemical, small-molecule microarray, 635 nm fluorescence, primary screen (AID 1105).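 Note: score merges emission near 667 nm and signal to noise per printed spot across three slides.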 Conditions: FSTL3 binding, higher = more signal.
Experiment [9] has as its target Dickkopf-related protein 1 (Homo sapiens) (UniProt O94907). As to the kind of experiment: small molecules binding DKK1 protein – biochemical, small-molecule microarray, 635 nm fluorescence scan, primary screen (AID 1106).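 Note: score merges emission near 667 nm with signal to noise over three replicate slides.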 Conditions: higher = more signal.
Experiment [10] relates to Inhibin beta A chain (activin A). The experiment is described as follows: small molecules binding activin A – biochemical, small-molecule microarray, 635 nm fluorescence scan, primary screen (AID 1107).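 Note: mouse activin A protein probed at 4.33 µg/mL on printed slides; score merges bound-protein fluorescence near 667 nm with spot signal-to-noise.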 As to conditions: INHBA, higher = more signal.

The source made the active and inactive calls.

Chain of Follistatin-related protein 3 (Homo sapiens) (O95633 whole entry, looked up): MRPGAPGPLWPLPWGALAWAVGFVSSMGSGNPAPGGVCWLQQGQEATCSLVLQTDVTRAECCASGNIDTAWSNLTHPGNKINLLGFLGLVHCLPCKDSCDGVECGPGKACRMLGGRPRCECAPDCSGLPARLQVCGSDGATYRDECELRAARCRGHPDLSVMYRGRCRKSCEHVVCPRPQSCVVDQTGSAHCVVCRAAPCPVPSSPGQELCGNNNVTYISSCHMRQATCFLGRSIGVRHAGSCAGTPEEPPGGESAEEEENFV
Chain of Fibroblast growth factor 10 (Homo sapiens) (O15520 whole entry, looked up): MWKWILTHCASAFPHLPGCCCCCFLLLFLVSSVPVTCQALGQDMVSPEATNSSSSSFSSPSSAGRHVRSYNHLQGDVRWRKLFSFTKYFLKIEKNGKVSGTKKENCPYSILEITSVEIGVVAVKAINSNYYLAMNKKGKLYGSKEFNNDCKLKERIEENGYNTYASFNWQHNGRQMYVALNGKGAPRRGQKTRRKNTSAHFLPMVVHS
Chain of Epidermal growth factor receptor (Homo sapiens) (P00533 whole entry, looked up): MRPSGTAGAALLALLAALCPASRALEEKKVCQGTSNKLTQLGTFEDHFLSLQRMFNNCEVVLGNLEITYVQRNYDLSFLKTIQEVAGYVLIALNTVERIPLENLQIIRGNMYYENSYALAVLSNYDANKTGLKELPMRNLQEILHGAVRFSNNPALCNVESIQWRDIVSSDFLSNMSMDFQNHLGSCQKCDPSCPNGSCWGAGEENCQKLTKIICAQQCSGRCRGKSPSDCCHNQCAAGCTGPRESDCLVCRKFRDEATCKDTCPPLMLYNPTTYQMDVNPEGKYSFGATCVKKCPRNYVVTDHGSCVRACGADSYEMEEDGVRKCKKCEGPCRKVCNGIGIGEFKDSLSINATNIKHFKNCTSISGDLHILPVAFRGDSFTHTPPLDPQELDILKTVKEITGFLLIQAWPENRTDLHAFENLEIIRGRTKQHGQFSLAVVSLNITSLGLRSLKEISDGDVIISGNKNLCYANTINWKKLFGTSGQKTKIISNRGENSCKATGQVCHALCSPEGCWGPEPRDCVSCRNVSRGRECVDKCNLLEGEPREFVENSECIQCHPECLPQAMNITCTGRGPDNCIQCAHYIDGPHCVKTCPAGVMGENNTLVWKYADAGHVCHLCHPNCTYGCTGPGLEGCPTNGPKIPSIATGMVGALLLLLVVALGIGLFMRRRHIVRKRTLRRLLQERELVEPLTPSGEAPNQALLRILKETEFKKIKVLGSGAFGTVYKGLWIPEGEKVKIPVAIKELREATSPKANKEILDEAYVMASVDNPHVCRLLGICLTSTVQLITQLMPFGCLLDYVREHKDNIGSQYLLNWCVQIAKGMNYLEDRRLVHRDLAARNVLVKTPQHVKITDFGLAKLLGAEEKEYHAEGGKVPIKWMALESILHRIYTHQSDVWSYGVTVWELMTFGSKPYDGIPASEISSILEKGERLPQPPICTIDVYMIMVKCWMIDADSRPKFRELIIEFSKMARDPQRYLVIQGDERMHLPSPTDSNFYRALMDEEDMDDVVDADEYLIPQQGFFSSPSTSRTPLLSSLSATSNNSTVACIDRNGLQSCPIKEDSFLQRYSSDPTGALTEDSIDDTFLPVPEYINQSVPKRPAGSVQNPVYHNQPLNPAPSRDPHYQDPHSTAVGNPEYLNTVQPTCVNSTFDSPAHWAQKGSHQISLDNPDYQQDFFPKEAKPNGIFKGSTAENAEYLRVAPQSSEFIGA
Chain of Dickkopf-related protein 1 (Homo sapiens) (O94907 whole entry, looked up): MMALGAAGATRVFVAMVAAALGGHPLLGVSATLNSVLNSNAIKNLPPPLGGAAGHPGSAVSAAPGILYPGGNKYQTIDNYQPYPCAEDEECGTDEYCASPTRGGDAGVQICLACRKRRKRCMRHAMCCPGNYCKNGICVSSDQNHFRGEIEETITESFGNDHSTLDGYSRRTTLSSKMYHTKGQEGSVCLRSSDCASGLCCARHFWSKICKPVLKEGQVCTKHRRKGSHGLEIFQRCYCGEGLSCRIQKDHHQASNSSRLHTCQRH

As to `CCCNC(=O)[C@@H]1c2ccccc2C(=O)N(Cc2ccccc2OC)[C@H]1c1ccc(CO)cc1`, the composite z-score amounted to 1.37 in experiment [1]; 0.0051 in [2]; 0.4 in experiment [3]; 0.714 in experiment [5]; 0.68 in experiment [6]; 0.0755 in experiment [7]. The composite z-score in [8] was 0.995; in [9], 0.216; in [10], -0.258. For the same compound, in experiment [4], the z-score was 0.233 (inactive).

With `CCOC(=O)C1=CCC(c2ccc(F)cc2)N(S(=O)(=O)c2ccc(C)cc2)C1` (stereo not given), the composite z-score in experiment [1] is 0.12; in experiment [2], 0.582; in experiment [3] it was 0.291; in experiment [5], -0.0564; in experiment [6], 0.265; in experiment [7] it was 0.192. In addition, the composite z-score in [8] stood at 0.249; in [9], 0.127; in experiment [10], 1.01. Also, the z-score in [4] is 0.0136 (inactive).

As to `CC(C)=CCCC(C)=CC(O)C1C=CC2C(=O)N(c3ccccc3)C(=O)C2N1Nc1ccc(C(C)C)cc1` (stereo not given), the composite z-score in [1] is 0.855; in experiment [2], -0.0008; in experiment [3], 0.816; in experiment [5], 0.691; in experiment [6] it was 0.615; in [7], -0.0514. Further, the composite z-score was 0.966 in [8], -0.609 in [9] and 0.583 in experiment [10]. Further, the z-score in experiment [4] was 0.433 (inactive).

Turning to `C#CCN1[C@H](/C=C/C2CC2)[C@H](Cc2ccccc2)OC(=O)[C@@H]1Cc1ccccc1`, the composite z-score in experiment [1] was 1.16; in experiment [2], -0.411; in experiment [3], -0.507; in experiment [5], 0.294; in experiment [6], 0.109; in experiment [7] it was 0.323. Besides, the composite z-score in experiment [8] was 0.326; in experiment [9], 0.428; in [10], 0.849. In experiment [4], the z-score was 0.23 (inactive).

Consider `CC(C)[Si](C#C[Si](C(C)C)(C(C)C)C(C)C)(O[C@H](C)c1cn(Cc2ccccc2)nn1)C(C)C`, for which the composite z-score in experiment [1] is 0.733; in experiment [2], -0.0531; in experiment [3], -0.252; in experiment [5], 0.584; in experiment [6], 0.856; in experiment [7], 0.361. Moreover, the composite z-score in [8] is 0.688; in experiment [9], 0.0811; in experiment [10], -0.353. Also, the z-score in experiment [4] was -0.9 (inactive).

For the compound `C=C(CCCC)/C(=C/C[C@H](OC(C)=O)c1ccc(OCCO)cc1)c1cnc2ccccc2c1`, the composite z-score in experiment [1] is 0.641; in experiment [2] it was -0.182; in experiment [3], -0.0866; in experiment [5] it was 0.672; in experiment [6], 0.209; in experiment [7], 0.384. In addition, the results for the composite z-score in [8], in [9] and in experiment [10] were 1.12, 0.446 and 1.53, respectively. Besides, the z-score in experiment [4] was 0.299 (inactive).

Take `COc1ccc([Si](C)(C)[C@@H]2[C@@H](CC(=O)N3Cc4ccccc4C[C@H]3CO)O[C@]3(C(=O)N(Cc4cccc(N5CCC5=O)c4)c4ccccc43)[C@H]2C)cc1`: the composite z-score is 1.22 in [1]; -0.0652 in experiment [2]; 0.119 in [3]; 0.48 in [5]; 0.611 in experiment [6]; 0.73 in experiment [7]. The composite z-score in [8] came to 0.692; in experiment [9], 0.641; in experiment [10], 0.886. For the same compound, the z-score in experiment [4] was -0.432 (inactive).

As to `C[N+](C)(C)CCCC[C@@H]1NC(=O)[C@@H]2C[C@H](C(=O)NCCCCCCNC(=O)CS)[C@H](c3ccc(O)cc3)N2C1=O`, the composite z-score in experiment [1] is 1.09; in experiment [2] it was -0.0559; in [3], 0.492; in [5] it was -0.387; in [6], -1.28; in experiment [7], -0.502. Further, the composite z-score in experiment [8] was -1.58; in [9], -0.141; in experiment [10] it was -0.655. Moreover, the z-score in [4] is 0.00498 (inactive).

With `[N-]=[N+]=NCc1ccccc1[C@@H]1OC(c2ccc(OCCCO)cc2)=N[C@]1(CCS(=O)(=O)c1ccccc1)C(=O)N1CCOCC1`, the composite z-score in [1] turned out to be 1.46; in experiment [2], 1.27; in experiment [3], 1.31; in experiment [5], 1.04; in experiment [6], 1.12; in [7] it was 0.117. Besides, the composite z-score was 1.07 in [8], -0.242 in experiment [9] and 0.933 in [10]. The z-score in experiment [4] was -1.56 (inactive).

Consider `O=C1O[C@@H](c2ccccc2)[C@@H](c2ccccc2)N2[C@@H](c3ccccc3OCCO)[C@]3(C(=O)Nc4ccccc43)[C@@H](C(=O)O)[C@H]12`, for which the composite z-score is 1.61 in experiment [1]; -0.124 in experiment [2]; 0.148 in experiment [3]; 0.798 in experiment [5]; -0.269 in experiment [6]; -0.447 in experiment [7]. Besides, the composite z-score in experiment [8] is 0.0073; in experiment [9], -0.499; in experiment [10], -0.143. Besides, in experiment [4], the z-score is -1.71 (inactive).

Regarding `C=C(CCCC)/C(=C/C[C@H](OC(=O)c1ccncc1)c1ccc(OCCO)cc1)c1cc(C(=O)OC)ccc1OC`, the composite z-score in [1] was 0.694; in experiment [2] it was -0.172; in [3] it was -0.116; in experiment [5] it was 0.752; in [6], -0.139; in experiment [7] it was 0.053. Further, the composite z-score in [8] came to 0.14; in experiment [9], 0.204; in experiment [10], 1.29. In experiment [4], the z-score is -1.14 (inactive).
